This note sets out measurements from paper PMC7862700, “An all-to-all approach to the identification of sequence-specific readers for epigenetic DNA modifications on cytosine”.

Common to all, as to assay: DAPPL (digital affinity profiling via proximity ligation, sequencing); 10 mM Tris-HCl pH 7.5, 50 mM NaCl, 1 mM DTT, 4% glycerol, room temperature, 30 min; GST-TFs on glutathione beads, 16-mer random dsDNA library, 0.1% formaldehyde crosslink after washing; high values mean tight binding
One test addresses T1, FEV (Homo sapiens, UniProt Q99581 1-238).
T1 sequence: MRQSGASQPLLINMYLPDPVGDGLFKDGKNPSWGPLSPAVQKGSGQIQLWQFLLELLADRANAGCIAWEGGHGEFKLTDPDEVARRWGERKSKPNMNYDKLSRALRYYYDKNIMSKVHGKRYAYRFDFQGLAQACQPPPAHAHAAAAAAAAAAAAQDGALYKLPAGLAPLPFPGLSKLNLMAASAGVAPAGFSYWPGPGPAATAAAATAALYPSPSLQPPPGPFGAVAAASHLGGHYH
Conditions: protein: recombinant; tags: N-terminal GST; dsDNA, one strand shown. Put shortly:
(§1)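 Beads coated with glutathione captured GST-fused human transcription factors that had been expressed in yeast, and the factors were then given DNA barcodes and pooled with a tag-only sample. The pools were incubated with 200 nmole of a random double-stranded 16-mer DNA library in Tris/NaCl/DTT/glycerol buffer for 30 min at room temperature, washed, crosslinked with 0.1% formaldehyde and proximity-ligated with BsaI/T4 ligase at 37 °C for 1 h. PCR amplification and Illumina NextSeq500 sequencing came last. Binding signal is each hexamer's read frequency for a factor divided by its frequency for the tag-only sample.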

In the next test the target is ETV5 (Homo sapiens, UniProt P41161 1-510). Conditions: protein: recombinant; tags: N-terminal GST; dsDNA, one strand shown. Put shortly:
as §1

The target of the next test is HSF1 (Homo sapiens, UniProt Q00613 1-529). The note with it: protein: recombinant; tags: N-terminal GST; chain copies: 3; dsDNA, one strand shown. An outline of the steps:
as §1

The target in the next test is T2, SPIC (Homo sapiens, UniProt Q8N5J4 1-248).
T2 sequence: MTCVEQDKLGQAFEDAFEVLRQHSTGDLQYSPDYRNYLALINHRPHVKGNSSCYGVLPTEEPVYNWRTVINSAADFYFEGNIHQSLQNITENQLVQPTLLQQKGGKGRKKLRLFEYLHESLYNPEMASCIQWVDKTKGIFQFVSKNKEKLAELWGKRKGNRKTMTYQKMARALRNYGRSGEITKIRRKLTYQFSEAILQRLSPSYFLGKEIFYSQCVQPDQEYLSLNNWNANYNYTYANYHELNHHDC
The note with it: protein: recombinant; tags: N-terminal GST; dsDNA, one strand shown. An outline of the steps:
as §1

Another test addresses ELF4 (Homo sapiens, UniProt Q99607 1-663). Conditions: protein: recombinant; tags: N-terminal GST; dsDNA, one strand shown. An outline of the steps:
as §1

In another test the target is T3, ELK4 (Homo sapiens, UniProt P28324-2 1-405).
T3 sequence: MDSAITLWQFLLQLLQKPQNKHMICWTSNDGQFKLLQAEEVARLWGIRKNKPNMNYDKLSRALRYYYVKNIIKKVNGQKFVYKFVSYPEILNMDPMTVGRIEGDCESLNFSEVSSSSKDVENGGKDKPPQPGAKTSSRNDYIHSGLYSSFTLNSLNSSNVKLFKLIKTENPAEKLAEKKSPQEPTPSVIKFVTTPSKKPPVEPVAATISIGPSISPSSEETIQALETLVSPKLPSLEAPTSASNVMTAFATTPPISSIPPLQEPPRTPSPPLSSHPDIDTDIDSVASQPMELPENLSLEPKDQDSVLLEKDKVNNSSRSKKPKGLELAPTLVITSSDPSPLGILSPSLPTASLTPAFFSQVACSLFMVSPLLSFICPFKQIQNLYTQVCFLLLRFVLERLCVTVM
Conditions: protein: recombinant; tags: N-terminal GST; dsDNA, one strand shown. Put shortly: as §1

A further test addresses T4, ETV2 (Homo sapiens, UniProt O00321 1-342).
T4 sequence: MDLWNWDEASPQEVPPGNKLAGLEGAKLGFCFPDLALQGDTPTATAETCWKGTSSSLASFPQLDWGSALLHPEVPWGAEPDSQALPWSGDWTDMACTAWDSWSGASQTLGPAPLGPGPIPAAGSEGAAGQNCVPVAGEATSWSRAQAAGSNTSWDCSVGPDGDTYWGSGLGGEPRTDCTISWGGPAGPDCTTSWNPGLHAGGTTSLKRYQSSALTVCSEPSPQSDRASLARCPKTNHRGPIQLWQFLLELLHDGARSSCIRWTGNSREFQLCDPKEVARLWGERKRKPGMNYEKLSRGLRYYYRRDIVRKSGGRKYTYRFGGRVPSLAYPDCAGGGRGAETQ
The note with it: protein: recombinant; tags: N-terminal GST; dsDNA, one strand shown. Put shortly: as §1

In a further test the target is T5, ELF3 (Homo sapiens, UniProt P78545 1-371).
T5 sequence: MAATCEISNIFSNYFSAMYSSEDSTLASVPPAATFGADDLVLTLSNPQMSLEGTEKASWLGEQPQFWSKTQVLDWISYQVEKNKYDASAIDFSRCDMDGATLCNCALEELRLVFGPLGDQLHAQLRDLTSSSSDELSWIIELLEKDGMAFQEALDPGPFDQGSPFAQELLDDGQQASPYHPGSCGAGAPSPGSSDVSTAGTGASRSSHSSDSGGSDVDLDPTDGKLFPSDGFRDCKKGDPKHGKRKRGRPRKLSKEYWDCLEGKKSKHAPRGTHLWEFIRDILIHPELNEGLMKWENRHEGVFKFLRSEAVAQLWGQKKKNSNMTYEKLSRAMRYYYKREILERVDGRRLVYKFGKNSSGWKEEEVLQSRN
The note with it: protein: recombinant; tags: N-terminal GST; dsDNA, one strand shown. Put shortly:
as §1

In the next test the target is CRX (Homo sapiens, UniProt O43186 1-299). The note with it: protein: recombinant; tags: N-terminal GST; dsDNA, one strand shown. Put shortly: as §1
CRX, sequence (O43186 whole entry): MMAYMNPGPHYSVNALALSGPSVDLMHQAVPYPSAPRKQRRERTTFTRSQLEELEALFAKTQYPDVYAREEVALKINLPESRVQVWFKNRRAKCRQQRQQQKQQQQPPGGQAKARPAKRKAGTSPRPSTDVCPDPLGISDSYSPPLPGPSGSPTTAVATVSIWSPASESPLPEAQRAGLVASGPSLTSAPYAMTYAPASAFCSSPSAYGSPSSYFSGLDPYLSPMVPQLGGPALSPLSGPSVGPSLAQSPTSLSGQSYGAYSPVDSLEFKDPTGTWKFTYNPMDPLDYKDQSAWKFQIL
Another test concerns the target ETV1 (Homo sapiens, UniProt P50549 1-477). The note with it: protein: recombinant; tags: N-terminal GST; dsDNA, one strand shown. Put shortly:
as §1

Another test concerns the target T6, ERF (Homo sapiens, UniProt P50548 1-548).
T6 sequence: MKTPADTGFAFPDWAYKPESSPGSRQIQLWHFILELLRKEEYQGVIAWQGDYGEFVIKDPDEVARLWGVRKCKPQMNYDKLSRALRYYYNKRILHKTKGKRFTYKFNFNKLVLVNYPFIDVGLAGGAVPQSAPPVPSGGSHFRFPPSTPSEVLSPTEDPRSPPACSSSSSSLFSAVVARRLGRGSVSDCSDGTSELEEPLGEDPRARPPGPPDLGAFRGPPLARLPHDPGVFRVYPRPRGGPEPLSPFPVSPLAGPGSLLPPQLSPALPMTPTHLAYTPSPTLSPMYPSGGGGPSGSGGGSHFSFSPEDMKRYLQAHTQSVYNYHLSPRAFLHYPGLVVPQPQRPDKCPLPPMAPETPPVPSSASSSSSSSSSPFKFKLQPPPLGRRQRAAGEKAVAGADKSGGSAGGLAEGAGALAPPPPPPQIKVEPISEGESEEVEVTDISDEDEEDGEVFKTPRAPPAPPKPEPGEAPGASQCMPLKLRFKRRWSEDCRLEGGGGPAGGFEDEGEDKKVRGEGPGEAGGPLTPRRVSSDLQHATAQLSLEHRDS
Conditions: protein: recombinant; tags: N-terminal GST; dsDNA, one strand shown. Put shortly:
as §1

In a further test the target is T7, ETV3L (Homo sapiens, UniProt Q6ZN32 1-361).
T7 sequence: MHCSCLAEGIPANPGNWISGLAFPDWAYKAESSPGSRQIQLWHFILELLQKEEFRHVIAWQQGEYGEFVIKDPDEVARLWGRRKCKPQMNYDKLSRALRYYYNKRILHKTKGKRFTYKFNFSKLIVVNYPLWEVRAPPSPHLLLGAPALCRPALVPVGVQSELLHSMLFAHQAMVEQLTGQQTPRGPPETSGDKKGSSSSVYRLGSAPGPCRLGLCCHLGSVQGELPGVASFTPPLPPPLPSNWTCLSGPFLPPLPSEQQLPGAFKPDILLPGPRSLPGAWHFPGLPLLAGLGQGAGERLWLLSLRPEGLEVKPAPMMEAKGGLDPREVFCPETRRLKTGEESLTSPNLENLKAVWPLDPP
The note with it: protein: recombinant; tags: N-terminal GST; dsDNA, one strand shown. An outline of the steps:
as §1

A further test has as its target T8, ETS2 (Homo sapiens, UniProt P15036 1-469).
T8 sequence: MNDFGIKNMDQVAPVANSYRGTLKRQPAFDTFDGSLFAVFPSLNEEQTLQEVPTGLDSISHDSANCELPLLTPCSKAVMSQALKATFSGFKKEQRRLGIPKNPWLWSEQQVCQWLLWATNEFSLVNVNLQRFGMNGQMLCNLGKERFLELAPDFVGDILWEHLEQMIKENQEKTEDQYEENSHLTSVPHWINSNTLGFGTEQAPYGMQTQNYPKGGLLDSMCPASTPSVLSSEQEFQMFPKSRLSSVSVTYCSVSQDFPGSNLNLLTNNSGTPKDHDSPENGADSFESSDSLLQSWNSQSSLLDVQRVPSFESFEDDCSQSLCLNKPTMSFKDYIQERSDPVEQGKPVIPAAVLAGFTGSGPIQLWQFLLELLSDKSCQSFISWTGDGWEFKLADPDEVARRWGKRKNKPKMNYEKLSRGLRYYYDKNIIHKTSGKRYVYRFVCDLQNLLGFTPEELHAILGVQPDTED
The note with it: protein: recombinant; tags: N-terminal GST; dsDNA, one strand shown. Put shortly:
as §1

Another test has as its target T9, SPDEF (Homo sapiens, UniProt O95238 1-335).
T9 sequence: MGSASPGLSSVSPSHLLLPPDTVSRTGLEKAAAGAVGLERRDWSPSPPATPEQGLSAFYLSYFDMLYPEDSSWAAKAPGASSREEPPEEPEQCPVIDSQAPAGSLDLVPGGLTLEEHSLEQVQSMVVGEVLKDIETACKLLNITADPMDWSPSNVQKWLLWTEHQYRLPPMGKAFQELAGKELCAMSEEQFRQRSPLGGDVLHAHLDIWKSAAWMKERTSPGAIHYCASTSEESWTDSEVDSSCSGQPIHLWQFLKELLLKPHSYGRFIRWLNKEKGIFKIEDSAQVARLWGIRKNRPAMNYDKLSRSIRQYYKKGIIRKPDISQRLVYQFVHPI
The note with it: protein: recombinant; tags: N-terminal GST; dsDNA, one strand shown. An outline of the steps: as §1

For another test, the target named is T10, ETV7 (Homo sapiens, UniProt Q9Y603 1-341).
T10 sequence: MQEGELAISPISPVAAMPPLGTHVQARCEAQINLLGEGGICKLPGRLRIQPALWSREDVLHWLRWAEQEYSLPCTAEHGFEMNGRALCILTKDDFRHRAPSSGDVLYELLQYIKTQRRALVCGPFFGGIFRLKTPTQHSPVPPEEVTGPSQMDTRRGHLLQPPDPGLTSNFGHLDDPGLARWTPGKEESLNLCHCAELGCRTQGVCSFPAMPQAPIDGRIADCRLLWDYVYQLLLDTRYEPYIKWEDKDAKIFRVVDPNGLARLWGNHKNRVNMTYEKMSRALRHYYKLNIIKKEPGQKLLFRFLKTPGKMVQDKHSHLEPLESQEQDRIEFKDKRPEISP
Conditions: protein: recombinant; tags: N-terminal GST; dsDNA, one strand shown. Put shortly: as §1

The next test concerns the target T11, ELF5 (Homo sapiens, UniProt Q9UKW6-2 1-255).
T11 sequence: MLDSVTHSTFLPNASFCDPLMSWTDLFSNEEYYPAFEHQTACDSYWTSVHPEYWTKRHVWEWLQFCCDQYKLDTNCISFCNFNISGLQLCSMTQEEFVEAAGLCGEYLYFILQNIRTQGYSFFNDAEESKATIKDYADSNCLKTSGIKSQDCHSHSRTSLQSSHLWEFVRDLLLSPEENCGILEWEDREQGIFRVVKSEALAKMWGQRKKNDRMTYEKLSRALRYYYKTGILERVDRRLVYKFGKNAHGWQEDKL
Conditions: protein: recombinant; tags: N-terminal GST; dsDNA, one strand shown. An outline of the steps:
as §1

A further test concerns the target T12, ETV3 (Homo sapiens, UniProt P41162-2 1-143).
T12 sequence: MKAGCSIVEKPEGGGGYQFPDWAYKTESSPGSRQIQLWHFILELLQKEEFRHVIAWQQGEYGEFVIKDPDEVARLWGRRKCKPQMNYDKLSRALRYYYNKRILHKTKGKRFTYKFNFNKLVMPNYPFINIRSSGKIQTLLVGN
The note with it: protein: recombinant; tags: N-terminal GST; dsDNA, one strand shown. An outline of the steps:
as §1

Another test has as its target ETV6 (Homo sapiens, UniProt P41212 1-452). The note with it: protein: recombinant; tags: N-terminal GST; dsDNA, one strand shown. An outline of the steps: as §1

ELF4, sequence (Q99607 whole entry): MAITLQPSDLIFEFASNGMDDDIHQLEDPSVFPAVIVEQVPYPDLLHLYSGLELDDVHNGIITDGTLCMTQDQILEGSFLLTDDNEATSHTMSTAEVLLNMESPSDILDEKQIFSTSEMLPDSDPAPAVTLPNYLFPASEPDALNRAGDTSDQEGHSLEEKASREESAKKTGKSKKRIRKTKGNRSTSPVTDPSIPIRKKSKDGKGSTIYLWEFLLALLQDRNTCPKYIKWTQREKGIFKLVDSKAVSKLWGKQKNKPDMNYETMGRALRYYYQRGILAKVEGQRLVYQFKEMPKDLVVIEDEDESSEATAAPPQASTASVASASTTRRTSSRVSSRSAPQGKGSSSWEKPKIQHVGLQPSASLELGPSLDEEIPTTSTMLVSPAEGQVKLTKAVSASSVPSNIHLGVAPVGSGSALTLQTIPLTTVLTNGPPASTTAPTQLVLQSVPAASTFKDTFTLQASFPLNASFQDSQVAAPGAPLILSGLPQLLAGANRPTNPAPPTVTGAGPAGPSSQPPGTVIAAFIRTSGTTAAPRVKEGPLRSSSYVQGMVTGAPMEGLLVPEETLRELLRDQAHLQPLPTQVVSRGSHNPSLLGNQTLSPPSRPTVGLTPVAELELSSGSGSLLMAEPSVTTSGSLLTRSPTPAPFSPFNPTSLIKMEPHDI
ETV5, sequence (P41161 whole entry): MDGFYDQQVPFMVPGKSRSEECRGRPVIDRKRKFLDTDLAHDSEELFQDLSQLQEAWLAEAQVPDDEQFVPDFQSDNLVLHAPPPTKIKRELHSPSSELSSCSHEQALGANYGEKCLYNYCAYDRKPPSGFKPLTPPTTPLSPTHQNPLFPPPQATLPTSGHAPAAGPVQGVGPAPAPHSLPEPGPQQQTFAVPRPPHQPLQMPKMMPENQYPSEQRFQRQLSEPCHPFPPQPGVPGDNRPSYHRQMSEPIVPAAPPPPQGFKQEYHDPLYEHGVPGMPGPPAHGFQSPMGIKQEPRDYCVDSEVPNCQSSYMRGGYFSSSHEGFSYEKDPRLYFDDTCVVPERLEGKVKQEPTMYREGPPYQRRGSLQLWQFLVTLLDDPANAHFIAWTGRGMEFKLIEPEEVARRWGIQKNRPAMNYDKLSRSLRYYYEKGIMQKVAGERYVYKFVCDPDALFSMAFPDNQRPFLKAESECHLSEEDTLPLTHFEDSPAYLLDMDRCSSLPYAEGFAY
ETV1, sequence (P50549 whole entry): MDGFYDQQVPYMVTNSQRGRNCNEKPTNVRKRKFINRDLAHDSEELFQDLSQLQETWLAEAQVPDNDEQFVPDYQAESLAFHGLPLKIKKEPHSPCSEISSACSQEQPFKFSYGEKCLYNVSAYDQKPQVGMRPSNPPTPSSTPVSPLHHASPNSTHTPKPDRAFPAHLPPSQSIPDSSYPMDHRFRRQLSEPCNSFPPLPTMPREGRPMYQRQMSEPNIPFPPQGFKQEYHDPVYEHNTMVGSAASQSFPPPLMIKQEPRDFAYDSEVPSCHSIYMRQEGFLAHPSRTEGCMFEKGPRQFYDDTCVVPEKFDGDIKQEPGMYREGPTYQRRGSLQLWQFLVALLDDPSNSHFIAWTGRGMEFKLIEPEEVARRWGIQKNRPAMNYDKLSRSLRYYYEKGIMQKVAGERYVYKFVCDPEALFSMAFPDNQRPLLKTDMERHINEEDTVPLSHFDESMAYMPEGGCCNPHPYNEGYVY
ETV6, sequence (P41212 whole entry): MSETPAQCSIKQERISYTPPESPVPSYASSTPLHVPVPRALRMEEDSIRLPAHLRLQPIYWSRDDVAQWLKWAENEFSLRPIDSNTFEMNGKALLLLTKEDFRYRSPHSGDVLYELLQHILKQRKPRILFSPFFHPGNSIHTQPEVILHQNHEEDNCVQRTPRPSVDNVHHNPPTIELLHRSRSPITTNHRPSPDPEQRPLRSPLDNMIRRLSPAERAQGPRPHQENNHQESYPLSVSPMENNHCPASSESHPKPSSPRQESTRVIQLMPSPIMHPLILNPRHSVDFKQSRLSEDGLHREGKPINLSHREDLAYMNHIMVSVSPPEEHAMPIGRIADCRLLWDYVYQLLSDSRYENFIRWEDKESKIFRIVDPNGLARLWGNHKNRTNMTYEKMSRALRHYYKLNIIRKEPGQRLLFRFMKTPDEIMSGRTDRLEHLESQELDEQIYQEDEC
HSF1, sequence (Q00613 whole entry): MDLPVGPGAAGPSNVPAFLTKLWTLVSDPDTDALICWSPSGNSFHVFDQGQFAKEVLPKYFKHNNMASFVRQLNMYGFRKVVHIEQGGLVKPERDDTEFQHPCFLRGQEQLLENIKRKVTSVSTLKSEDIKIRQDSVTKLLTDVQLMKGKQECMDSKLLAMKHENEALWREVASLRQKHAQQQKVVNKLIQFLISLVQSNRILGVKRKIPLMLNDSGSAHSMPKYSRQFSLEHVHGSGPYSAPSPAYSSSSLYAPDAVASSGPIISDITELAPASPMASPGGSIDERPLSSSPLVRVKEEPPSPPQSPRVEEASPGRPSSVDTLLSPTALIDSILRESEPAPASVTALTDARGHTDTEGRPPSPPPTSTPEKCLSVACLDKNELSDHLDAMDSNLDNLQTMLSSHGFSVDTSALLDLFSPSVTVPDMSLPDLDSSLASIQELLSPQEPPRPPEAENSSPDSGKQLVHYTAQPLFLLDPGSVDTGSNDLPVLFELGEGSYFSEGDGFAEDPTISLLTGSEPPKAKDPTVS

Regarding GCTCTC, the binding signal was 1.47 fold enrichment (6-mer frequency, TF over GST control) in the test with FEV; 1.28 fold enrichment (6-mer frequency, TF over GST control) with ETV5; 1.42 fold enrichment (6-mer frequency, TF over GST control) with HSF1; 1.33 fold enrichment (6-mer frequency, TF over GST control) with SPIC; 1.45 fold enrichment (6-mer frequency, TF over GST control) with ELF4; 1.56 fold enrichment (6-mer frequency, TF over GST control) with ELK4. Also, the binding signal was 1.61 fold enrichment (6-mer frequency, TF over GST control) in the test with ETV2; 1.35 fold enrichment (6-mer frequency, TF over GST control) with ELF3; 1.24 fold enrichment (6-mer frequency, TF over GST control) with CRX; 1.57 fold enrichment (6-mer frequency, TF over GST control) with ETV1; 1.42 fold enrichment (6-mer frequency, TF over GST control) in the test with ERF; 1.52 fold enrichment (6-mer frequency, TF over GST control) with ETV3L. Besides, the binding signal in the test with ETS2 was 1.51 fold enrichment (6-mer frequency, TF over GST control); with SPDEF, 1.12 fold enrichment (6-mer frequency, TF over GST control); in the test with ETV7, 1.25 fold enrichment (6-mer frequency, TF over GST control); in the test with ELF5, 1.2 fold enrichment (6-mer frequency, TF over GST control); with ETV3 it was 1.48 fold enrichment (6-mer frequency, TF over GST control); with ETV6 it was 1.43 fold enrichment (6-mer frequency, TF over GST control).
